Results on 41 compounds are retold here after ChEMBL document CHEMBL4888484, “Replenishing the malaria drug discovery pipeline: Screening and hit evaluation of the MMV Hit Generation Library 1 (HGL1) against asexual blood stage Plasmodium falciparum ,using a nano luciferase reporter read-out” (2022).

Out of some 150,000 compounds screened, about 540 (0.36%) showed an effect of 50% or more. The entries come from a sample that favours strong results as a whole.

The test system of the test is Plasmodium falciparum. The experiment in a line: Primary screen in NF54 nanoGlo assay, in single point, at 2uM, 72h; a lower Z score goes with more inhibition. The class given is functional, Erythrocyte. As to conditions: timepoint 72 hour.
On to `COc1cccc2c1Oc1c(c(=O)n(-c3ccccc3)n1CC(=O)Nc1cccc(F)c1)C2`, for which the “% Inhibition” value is -19% and the Z score is 1.9.

As to `Cc1cc(N)n(-c2nc(-c3ccccc3)cc(=O)[nH]2)n1`, the “% Inhibition” value is given as 35% and the Z score is on record as 0.14.

For the compound `CCc1ccc(-c2cc3n(n2)C[C@@](C)(C(=O)NC2CCCCC2)N(c2cccc(C)c2C)C3=O)cc1`, the “% Inhibition” value is -2% and the Z score stood at 0.32.

On to `CC[C@H]1CCCCCN1C(=O)NCCc1nnc(C)s1`, for which the “% Inhibition” value is reported as -9% and the Z score was 1.2.

Regarding `O=C(Cn1ncn2nccc2c1=O)Nc1cc(Cl)cc(Cl)c1`, the “% Inhibition” value was -3% and the Z score was 0.43.

For the compound `CCc1ccc(/C=C/c2c[nH]c3ccccc23)[n+](CC)c1`, the “% Inhibition” value worked out at 93% and the Z score is given as -8.52.

In the case of `CN(C)CC(O)COc1ccc(S(=O)(=O)c2ccc(OCC(O)CN(C)C)c(Cl)c2)cc1Cl` (configuration not stated), the “% Inhibition” value came to 54% and the Z score is -6.62.

`CCCN1C(=O)c2ccccc2N2C(=O)CC[C@@]12C(=O)Nc1ccc(OC)cc1`: the “% Inhibition” value worked out at 88% and the Z score is on record as -16.69.

As to `CCOc1cc(CNC2CCCC2)cc(Br)c1OCC(=O)Nc1ccccc1OC`, the “% Inhibition” value is reported as -12% and the Z score stood at 1.42.

As for `Cc1cccc(CN2CCC[C@H](C(=O)c3ccc4c5c(cccc35)CC4)C2)n1`, the “% Inhibition” value is reported as 58% and the Z score is -11.5.

Take `CC(C)c1cc(=O)[nH]c(-n2nc(C3CC3)cc2NC(=O)c2ccc(F)cc2)n1`: the “% Inhibition” value came out at 90% and the Z score is recorded as -16.95.

Take `CN1CCCN(c2ccc(NC(=O)c3nn(-c4ccccc4)c(=O)c4ccccc34)cc2F)CC1`: the “% Inhibition” value turned out to be 82% and the Z score is given as -6.28.

Take `CC(=O)Nc1ccc(-c2nc(-c3cccnn3)no2)c(C)c1`: the “% Inhibition” value is on record as -22% and the Z score is reported as 2.61.

Turning to `OCc1cc(CN[C@H]2CCCNc3ccccc32)ccc1F`, the “% Inhibition” value was 4% and the Z score stood at -0.52.

Regarding `CC(C)c1ccc(CCCNS(N)(=O)=O)cc1`, the “% Inhibition” value is 7% and the Z score is recorded as -0.97.

As for `C[C@H](Nc1nc(N2CCCCC2)nc2ccccc12)c1ccccc1`, the “% Inhibition” value is recorded as 40% and the Z score is -5.78.

Take `Cn1nc(NC(=O)c2ccccc2)c2c1CCN(C(=O)C1CCC1)C2`: the “% Inhibition” value is recorded as -10% and the Z score is given as 0.86.

As to `CC(CCO)C1(CNC(=O)NCC2CCCO2)CCC1` (configuration not stated), the “% Inhibition” value is given as -7% and the Z score worked out at 1.25.

For `c1c[nH]c(-c2nc(C3CCOCC3)n[nH]2)c1`, the “% Inhibition” value is -6% and the Z score is reported as 1.12.

Turning to `CC1(C)C[C@@H](NC(=O)[C@H]2CC[C@H](Cn3cnc4ccccc4c3=O)CC2)CCO1`, the “% Inhibition” value came to -6% and the Z score is on record as 0.79.

As to `C[C@H]1CN=C2C=C(N3CCN(C(=O)Nc4ccccc4C(F)(F)F)CC3)N=CN21`, the “% Inhibition” value turned out to be -11% and the Z score was 1.77.

As to `C[C@H](NS(=O)(=O)c1cccc2nsnc12)c1nncn1C`, the “% Inhibition” value is on record as -8% and the Z score was found to be 1.65.

Turning to `COc1ccnc(CN2CCC[C@H](C(=O)c3cc(C)c(OC)c(C)c3)C2)c1OC`, the “% Inhibition” value amounted to 8% and the Z score was -1.25.

`Cc1nc(C)c(C(=O)OCc2cccc3cccnc23)s1`: the “% Inhibition” value is recorded as -18% and the Z score was determined as 3.51.

As to `c1ccc(-c2nc3c(c(N4Cc5ccccc5C4)n2)CCNC3)nc1`, the “% Inhibition” value is recorded as -4% and the Z score was 0.52.

With `CCOC(=O)C1CCCN(C2CCN(C(=O)CCC3(Cc4ccc(C)cc4)CCC(=O)N3)CC2)C1` (configuration not stated), the “% Inhibition” value was -5% and the Z score was found to be 0.68.

On to `Cc1nn2c(-c3ccc(-c4ccccc4)cc3)ccnc2c1Cl`, for which the “% Inhibition” value worked out at -12% and the Z score is reported as 1.64.

For `CCn1cnc2c(-c3ccccc3)cn(CC(=O)NCc3ccco3)c2c1=O`, the “% Inhibition” value is reported as -9% and the Z score is recorded as 1.31.

In the case of `Cn1ccnc1CN(Cc1cccnc1)C1CCCCCC1`, the “% Inhibition” value is reported as 2% and the Z score is reported as -0.44.

With `CS(=O)(=O)N1C[C@H]2CC[C@@H](C1)N(CC(=O)N1CCc3ccccc31)C2`, the “% Inhibition” value is listed as -9% and the Z score is given as 1.92.

Regarding `O=C(O)c1ccc(Nc2c3ccccc3nc3ccccc23)cc1`, the “% Inhibition” value is -3% and the Z score turned out to be 0.3.

As to `O=C(NCC1CCOCC1)c1ccc(-c2ccc(C(F)(F)F)cn2)cc1`, the “% Inhibition” value is listed as 1% and the Z score came out at -0.21.

For the compound `CCN=C(NCc1noc(C)n1)NCc1ccccc1OC(C)(C)C`, the “% Inhibition” value is recorded as -6% and the Z score was 0.55.

As to `CC12CN(S(=O)(=O)c3ccc4c(c3)OCCO4)C3(C(=O)OCc4ccccc4)CC1CCC23C` (configuration not stated), the “% Inhibition” value was found to be 70% and the Z score was -8.79.

With `COc1c(C)cnc(Cn2cnc(N)n2)c1C`, the “% Inhibition” value was 8% and the Z score came to -0.99.

Turning to `Cc1cnc([C@H](C)N2CCC(S(=O)(=O)N3CCCC3)CC2)o1`, the “% Inhibition” value is listed as -14% and the Z score is listed as 2.67.

For the compound `Cc1oc(-c2cccc(F)c2)[n+]([O-])c1C`, the “% Inhibition” value is 5% and the Z score is -0.64.

For the compound `CCc1ccccc1S(=O)(=O)NC[C@H](C(=O)O)C(C)C`, the “% Inhibition” value is reported as 2% and the Z score is reported as -0.45.

On to `Cc1ccc(C2=C[C@@H](c3ccc(Cl)cc3)n3nc(NC(=O)c4ccccc4)nc3N2)cc1`, for which the “% Inhibition” value came out at 84% and the Z score is given as -8.34.

In the case of `COc1cc(-c2n[nH]cc2CN(C[C@H]2CCC(=O)N2)C(C)C)cc(OC)c1OC`, the “% Inhibition” value is -18% and the Z score is listed as 1.93.

For the compound `CC(C)c1cnc(NCCCC[C@H]2CCCO2)nc1`, the “% Inhibition” value was found to be 48% and the Z score is 0.41.

As a reminder, the % Inhibition is the drop in the measured response relative to a control, in per cent.
